According to PubChem BioAssay (Tox21):
Inconclusive results are not listed. The source made the active and inactive calls. The call rests on the fitted dose curve.

These compounds were tested against Vitamin D3 receptor (Homo sapiens) (UniProt P11473) (assay: qHTS assay to identify small molecule agonists of the vitamin D receptor (VDR) signaling pathway (AID 743222)). Conditions: HEK293T VDR-UAS-bla, beta-lactamase FRET ratio, 16 h; series mostly up to 63.5 µM.
Source text: National Center for Advancing Translational Sciences [NCATS]
NIH Chemical Genomics Center [NCGC]
U.S. Environmental Protection Agency [EPA]
National Institutes of Environmental Health Sciences [NIEHS]
National Toxicology Program [NTP]
U.S. Food and Drug Administration [FDA]
The vitamin D receptor (VDR), a member of nuclear hormone receptor superfamily, plays a critical role in calcium homeostasis and bone metabolism. It is also involved in cell differentiation and growth, and thrombogenicity.
Tox21 Assay Protocol Summary:
VDR-bla cells were dispensed at 2,000 cells/6 uL/well into black wall/clear-bottom 1536-well plates using a Multidrop Combi (Thermo Fisher Scientific, Waltham, MA) dispenser. After the assay plates were incubated at a 37C and 5% CO2 for 4 h, 23 nL of compounds dissolved in DMSO, positive controls or DMSO only was transferred to the assay plate by a Pintool station (Kalypsys, San Diego, CA). The plates were incubated at 37C and 5% CO2 for 16 h. After 1 uL of LiveBLAzerTM B/G FRET substrate was added using a Bioraptr Flying Reagent Dispenser (FRD) workstation (Beckman Coulter, Indianapolis, IN, USA), the plates were incubated at room temperature for 2 h, and fluorescence intensity was measured by an Envision plate reader (PerkinElmer, Shelton, CT).

Sequence of Vitamin D3 receptor (Homo sapiens) (P11473 whole entry, looked up): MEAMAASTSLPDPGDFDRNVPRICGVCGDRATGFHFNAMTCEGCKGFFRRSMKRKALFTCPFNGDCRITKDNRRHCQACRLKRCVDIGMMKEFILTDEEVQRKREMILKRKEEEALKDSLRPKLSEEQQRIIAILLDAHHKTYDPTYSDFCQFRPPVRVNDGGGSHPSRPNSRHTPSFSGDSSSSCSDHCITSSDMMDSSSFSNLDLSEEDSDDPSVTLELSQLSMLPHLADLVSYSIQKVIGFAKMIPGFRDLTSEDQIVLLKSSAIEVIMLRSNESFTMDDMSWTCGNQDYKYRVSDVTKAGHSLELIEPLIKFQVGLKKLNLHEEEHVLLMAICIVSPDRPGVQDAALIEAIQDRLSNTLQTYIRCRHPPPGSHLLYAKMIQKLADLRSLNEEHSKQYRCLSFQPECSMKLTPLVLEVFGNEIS

| SMILES | outcome |
| --- | --- |
| Cn1cnc2c(F)c(Nc3ccc(Br)cc3Cl)c(C(=O)NOCCO)cc21 | inactive |
| CCN1CC(CCN2CCOCC2)C(c2ccccc2)(c2ccccc2)C1=O (stereo not given) | inactive |
| CCOC(=O)COc1ccc2c(c1)CC(NCC(O)c1cccc(Cl)c1)CC2 (stereo not given) | inactive |
| CCN(O)CC | inactive |
| Cc1cccc(C)c1NC(=O)CN1CCCCCC1 | inactive |
| CCCS(=O)c1ccc2nc(NC(=O)OC)[nH]c2c1 (stereo not given) | inactive |
| NNS(=O)(=O)c1ccc(Oc2ccc(S(=O)(=O)NN)cc2)cc1 | inactive |
| COc1cc(C)ccc1C(C)C | inactive |
| C[C@]12CCC(=O)C=C1CC[C@@H]1[C@@H]2CC[C@@]2(C)[C@H]1CC[C@]2(O)C(=O)CO | inactive |
| Cc1ccc([N+](=O)[O-])c(N)c1 | inactive |
| COc1nc(C)nc(NC(=O)NS(=O)(=O)c2ccccc2OCCCl)n1 | inactive |
| CC(Oc1c(Cl)cccc1Cl)C1=NCCN1 (stereo not given) | inactive |
| CC1=CC(=O)CC(C)(C)C1=O | inactive |
| N#Cc1ccc(C(c2ccc(C#N)cc2)n2cncn2)cc1 | inactive |
| CN(C)Cc1ccccc1 | inactive |
| Cc1ccc([N+](=O)[O-])cc1Cl | inactive |
| O=C(CCCl)NCc1ccccc1 | inactive |
| CN1CCN(c2c(F)cc3c(=O)c(C(=O)O)cn(CCF)c3c2F)CC1 | inactive |
| NC/C=C/C(=O)O | inactive |
| CCC(=O)O[C@]1(C(=O)SCF)[C@H](C)C[C@H]2[C@@H]3C[C@H](F)C4=CC(=O)C=C[C@]4(C)[C@@]3(F)[C@@H](O)C[C@@]21C | inactive |

| SMILES | outcome |
| --- | --- |
| CCCCCCCCc1ccc(S(=O)(=O)O)cc1 | inactive |
| CC(C)=CCCC(C)CCOC=O (stereo not given) | inactive |
| Oc1ccccc1F | inactive |
| Nc1ccc(Oc2ccc(N)c(N)c2)cc1 | inactive |
| O=C(Cl)c1cccc([N+](=O)[O-])c1 | inactive |
| Cc1cc(S(=O)(=O)O)c(N)cc1Cl | inactive |
| Cc1onc(-c2ccccc2)c1C(=O)Cl | inactive |
| O=S(=O)(O)C(F)(F)F | inactive |
| Cc1cc2nc(N)sc2cc1C | inactive |
| O=C(CC(=O)C(F)(F)F)c1ccccc1 | inactive |
| Cc1c(C(=O)NCCO)[n+](=O)c2ccccc2n1[O-] | inactive |
| COC(C)CCO (stereo not given) | inactive |
| CC(=O)N[C@@H](CC(C)C)C(=O)O | inactive |
| Cc1cn([C@@H]2O[C@H](CO)[C@@H](O)[C@@H]2F)c(=O)[nH]c1=O | inactive |
| NC(=O)Cc1cccc(C(=O)c2ccccc2)c1N | inactive |
| CCN(CC)CC1CCCCN1CC(=O)N1c2ccccc2C(=O)Nc2cccnc21 (stereo not given) | inactive |
| CCOc1ccc(NC(N)=O)cc1 | inactive |
| O=C1CCCCCCCCCCC(=O)OCCO1 | inactive |
| OCC(CBr)(CBr)CBr | inactive |
| COC(=O)C(C)O (stereo not given) | inactive |
